# In PubChem BioAssay:
# Activity calls are given as the source filed them.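 How the source made its calls, unless noted: active means fluorescence slope after compound addition differing from the mean of all screened samples at 99.7% confidence, in either direction; inactive means the rest.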
# How the values were obtained:
# [1] = inhibitors of TNFa-induced NFkB p65 translocation, primary screen, imaging, HUVEC, MLSMR starter and 10KST1 sets (AID 438;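 active means inhibition above 20% together with a positive visual image hit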;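 further: compound added about 3h40 before a 20 min TNFalpha stimulation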;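 on inhibition: signal is the nuclear over cytoplasmic p65 intensity ratio per well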); settings: HUVEC TNFa-induced p65 nuclear translocation; cell count: measured here: nuclei count (cytotoxicity indicator), at 2.08 µM; inhibition: at 2 µM, stronger effect = higher value, 0% TNFa-plus-vehicle, 100% no-TNFa wells
# [2] = inhibitors of mutant huntingtin aggregation, primary screen, imaging, exon1htt(103Q)mCFP cells, high-content imaging (AID 483;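 active means visual image review flags a hit and inhibition of aggregation exceeds 20%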;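 further: compound exposure lasted 3 days before fixation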;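 on nuclei count: percent of the per-plate median nuclei count of sample wells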); settings: exon1htt(103Q)mCFP cell line, aggregate imaging, at 2 µM; inhibition of aggregation: stronger effect = higher value; nuclei count: measured here: cell count, toxicity
# [3] = inhibitors of E-selectin induction by TNFa, primary screen, imaging, HUVEC, immunofluorescence, MLSMR starter and 10KST1 sets (AID 487;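 active means visually confirmed hit in the image check and inhibition above 20%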;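 on inhibition: signal is fraction of cell area covered by stained E-selectin grains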;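 on nuclei count: 100% = median nuclei count of all wells on the same plate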); settings: HUVEC TNFalpha-induced E-selectin immunofluorescence imaging, at 2 µM; inhibition: stronger effect = higher value; nuclei count: measured here: cell number, toxicity
# [4] = target: Voltage-gated potassium channel subunit beta-2 (Rattus norvegicus) (UniProt P62483); test: KvBeta enzyme negative modulators, primary screen, biochemical, NADPH fluorescence (AID 622;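 active means fluorescence slope higher than the sample average by over 3 SD, cut at about -0.22 in these data, passing the limit was not always enough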;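 further: slope of raw intensity against log time taken from 70 to 1610 s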); settings: recombinant KvBeta, 4-cyanobenzaldehyde reduction, at 10 µM, stronger effect = higher value
# Voltage-gated potassium channel subunit beta-2 (Rattus norvegicus), sequence (P62483 whole entry, looked up): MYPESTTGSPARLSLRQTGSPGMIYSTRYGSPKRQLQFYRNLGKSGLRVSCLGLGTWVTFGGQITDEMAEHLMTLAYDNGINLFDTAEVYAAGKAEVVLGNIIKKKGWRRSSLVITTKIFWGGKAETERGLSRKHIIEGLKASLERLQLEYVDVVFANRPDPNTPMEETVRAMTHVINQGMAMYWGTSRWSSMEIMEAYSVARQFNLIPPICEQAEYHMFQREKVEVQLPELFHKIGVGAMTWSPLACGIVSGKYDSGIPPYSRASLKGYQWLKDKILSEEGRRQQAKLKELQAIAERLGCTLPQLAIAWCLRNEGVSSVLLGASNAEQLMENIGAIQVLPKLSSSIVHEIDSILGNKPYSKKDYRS
# [5] = target: Voltage-gated potassium channel subunit beta-2 (Rattus norvegicus) (UniProt P62483); test: KvBeta positive modulators, primary screen, biochemical, NADPH fluorescence (AID 623;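 active means NADPH fluorescence slope more negative than the mean of all samples by about 3 SD, 99.7% confidence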;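 further: fluorescence intensity change per second fitted from 20 to 320 s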); settings: Recombinant KvBeta, NADPH fluorescence decrease slope, 10 min; at 10 µM; stronger effect = lower value
# [6] = target: Alpha-2C adrenergic receptor (Homo sapiens) (UniProt P18825); test: modulators of alpha2C/GIRK thallium flux, primary screen, cell-based, HEK293 alpha2C/GIRK1/2 (AID 624); settings: thallium flux BTC fluorescence, at 10 µM, actives lie on both sides;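 further: slope of fluorescence ratio to pre-addition baseline per second over 15 to 24 s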
# Alpha-2C adrenergic receptor (Homo sapiens), sequence (P18825 whole entry, looked up): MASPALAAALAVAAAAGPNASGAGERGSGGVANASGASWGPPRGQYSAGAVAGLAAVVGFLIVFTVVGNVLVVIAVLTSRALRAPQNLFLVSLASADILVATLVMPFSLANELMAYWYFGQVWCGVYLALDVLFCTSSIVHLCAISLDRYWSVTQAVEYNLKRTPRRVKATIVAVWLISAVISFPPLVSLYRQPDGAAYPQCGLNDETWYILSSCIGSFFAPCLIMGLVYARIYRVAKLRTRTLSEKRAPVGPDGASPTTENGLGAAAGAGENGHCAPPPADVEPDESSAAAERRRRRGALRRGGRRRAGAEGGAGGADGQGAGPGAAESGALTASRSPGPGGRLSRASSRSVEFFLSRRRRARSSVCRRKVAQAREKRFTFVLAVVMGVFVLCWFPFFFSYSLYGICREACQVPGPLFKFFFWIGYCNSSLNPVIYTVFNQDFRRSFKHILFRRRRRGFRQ
# [7] = inhibitors of Sendai virus-induced IRF3 signaling, primary screen, TLR/RLR signaling modifier project, cell-based, Sendai virus stimulus, luciferase, 10K MLSCN set (AID 602276;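 active means inhibition at or above 50% at 10 µM; inactive means inhibition below 50%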;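 further: firefly luciferase from ISG56 promoter only with Renilla not read in this screen; 0% = Sendai virus plus DMSO and 100% = medium plus DMSO without virus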); settings: HEK293 RL24 IRF3 luciferase reporter, at 10 µM, stronger effect = higher value
# [8] = inhibitors of poly I:C-induced TLR3 signaling, primary screen, cell-based, poly I:C stimulus, luciferase, 10K MLSCN set (AID 602277;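 active means inhibition of the reporter signal at or above 50%; inactive means inhibition below 50%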); settings: HEK293-TLR3 RL24 IRF3 luciferase reporter, at 10 µM, stronger effect = higher value
smiles,measurement,setting,value
O=C1c2ccccc2S(=O)(=O)N1Cc1nnc(-c2ccccc2Br)o1,cell count,[1],536
same,inhibition,[1],-4.9% (inactive)
same,inhibition of aggregation,[2],-9.2% (inactive)
same,nuclei count,[2],106%
same,inhibition,[3],51.8% (active)
same,nuclei count,[3],99.5%
same,fluorescence slope,[4],-0.488 (inactive)
same,NADPH fluorescence slope,[5],-6e-05 (inactive)
same,slope,[6],0.00709 (inactive)
same,inhibition,[7],16.6% (inactive)
same,inhibition,[8],20.8% (inactive)
CCOc1ccc2[nH]c(=O)c(C(c3nnnn3Cc3ccco3)N3CCC(C)CC3)cc2c1 (centres undefined),cell count,[1],218
same,inhibition,[1],0.8% (inactive)
same,inhibition of aggregation,[2],13.4% (inactive)
same,nuclei count,[2],97.1%
same,inhibition,[3],-65.3% (inactive)
same,nuclei count,[3],82.3%
same,fluorescence slope,[4],-0.539 (inactive)
same,NADPH fluorescence slope,[5],-2.2e-05 (inactive)
same,slope,[6],0.00417 (inactive)
same,inhibition,[7],13% (inactive)
same,inhibition,[8],20.5% (inactive)
CC1=C(C(=O)NC2CCC(C)CC2)C2(CCC(C)CC2)OC1=O (centres undefined),cell count,[1],640
same,inhibition,[1],17.2% (inactive)
same,inhibition of aggregation,[2],-14.7% (inactive)
same,nuclei count,[2],99.8%
same,inhibition,[3],5.3% (inactive)
same,nuclei count,[3],126%
same,fluorescence slope,[4],-0.486 (inactive)
same,NADPH fluorescence slope,[5],7.7e-06 (inactive)
same,slope,[6],0.00549 (inactive)
same,inhibition,[7],10.7% (inactive)
same,inhibition,[8],15.1% (inactive)
CCOC(=O)c1cc2n(n1)C(C(F)(F)C(F)(F)F)CC(C)N2 (centres undefined),cell count,[1],650
same,inhibition,[1],-12.1% (inactive)
same,inhibition of aggregation,[2],4.6% (inactive)
same,nuclei count,[2],113%
same,inhibition,[3],-30.4% (inactive)
same,nuclei count,[3],106%
same,fluorescence slope,[4],-0.429 (inactive)
same,NADPH fluorescence slope,[5],2.3e-05 (inactive)
same,slope,[6],0.00828 (inactive)
same,inhibition,[7],11.4% (inactive)
same,inhibition,[8],14.9% (inactive)
CCOc1ccc(NC(=O)C(C)Sc2nnc(C)n2C)cc1 (centres undefined),cell count,[1],574
same,inhibition,[1],-9.5% (inactive)
same,inhibition of aggregation,[2],19.3% (inactive)
same,nuclei count,[2],74.5%
same,inhibition,[3],-33.5% (inactive)
same,nuclei count,[3],119%
same,fluorescence slope,[4],-0.591 (inactive)
same,NADPH fluorescence slope,[5],-1.5e-05 (inactive)
same,slope,[6],0.00656 (inactive)
same,inhibition,[7],-2.49% (inactive)
same,inhibition,[8],20.8% (inactive)
Cc1ccc(C)c(C(=O)CC2(O)C(=O)N(C)c3ccccc32)c1 (centres undefined),cell count,[1],497
same,inhibition,[1],0.7% (inactive)
same,inhibition of aggregation,[2],-18% (inactive)
same,nuclei count,[2],106%
same,inhibition,[3],-7% (inactive)
same,nuclei count,[3],122%
same,fluorescence slope,[4],-0.45 (inactive)
same,NADPH fluorescence slope,[5],-5.8e-05 (inactive)
same,slope,[6],0.00346 (inactive)
same,inhibition,[7],2.91% (inactive)
same,inhibition,[8],33.7% (inactive)
CCOC(=O)c1oc2ccccc2c1CSc1nnnn1-c1ccc(C)cc1,cell count,[1],371
same,inhibition,[1],-3.4% (inactive)
same,inhibition of aggregation,[2],8.2% (inactive)
same,nuclei count,[2],88.1%
same,inhibition,[3],-60.7% (inactive)
same,nuclei count,[3],106%
same,fluorescence slope,[4],-0.613 (inactive)
same,NADPH fluorescence slope,[5],-2.5e-05 (inactive)
same,slope,[6],0.00768 (inactive)
same,inhibition,[7],-16.8% (inactive)
same,inhibition,[8],1.2% (inactive)
O=C(c1ccc(S(=O)(=O)N2CCOCC2)cc1)N(c1ccc(F)cc1)C1C=CS(=O)(=O)C1 (centres undefined),cell count,[1],774
same,inhibition,[1],-19.7% (inactive)
same,inhibition of aggregation,[2],30.2% (inactive)
same,nuclei count,[2],111%
same,inhibition,[3],-74.8% (inactive)
same,nuclei count,[3],107%
same,fluorescence slope,[4],-0.288 (inactive)
same,NADPH fluorescence slope,[5],1.6e-05 (inactive)
same,slope,[6],0.0046 (inactive)
same,inhibition,[7],3.76% (inactive)
same,inhibition,[8],13.3% (inactive)
O=C(C1CC1)N1CCc2cc(Br)cc(S(=O)(=O)N3CCOCC3)c21,cell count,[1],300
same,inhibition,[1],2.2% (inactive)
same,inhibition of aggregation,[2],-4.4% (inactive)
same,nuclei count,[2],106%
same,inhibition,[3],-22.9% (inactive)
same,nuclei count,[3],112%
same,fluorescence slope,[4],-0.59 (inactive)
same,NADPH fluorescence slope,[5],-3.6e-05 (inactive)
same,slope,[6],0.00736 (inactive)
same,inhibition,[7],15.4% (inactive)
same,inhibition,[8],24.8% (inactive)
COC(=O)C1=C(C)OC(N)=C(C#N)C1c1c(C)nn(-c2ccccc2)c1Cl (centres undefined),cell count,[1],798
same,inhibition,[1],3.8% (inactive)
same,inhibition of aggregation,[2],12.3% (inactive)
same,nuclei count,[2],107%
same,inhibition,[3],-33.5% (inactive)
same,nuclei count,[3],126%
same,fluorescence slope,[4],-0.524 (inactive)
same,NADPH fluorescence slope,[5],1e-05 (inactive)
same,slope,[6],0.00643 (inactive)
same,inhibition,[7],-88.9% (inactive)
same,inhibition,[8],-11.8% (inactive)
COc1ccc(C(=O)N2CCCc3ccccc32)cc1,cell count,[1],433
same,inhibition,[1],2.5% (inactive)
same,inhibition of aggregation,[2],-1.4% (inactive)
same,nuclei count,[2],107%
same,inhibition,[3],4.7% (inactive)
same,nuclei count,[3],110%
same,fluorescence slope,[4],-0.519 (inactive)
same,NADPH fluorescence slope,[5],-8e-05 (inactive)
same,slope,[6],0.00477 (inactive)
same,inhibition,[7],7.26% (inactive)
same,inhibition,[8],5.78% (inactive)
Cc1ccccc1-n1c(=O)cc(NCc2ccc3c(c2)OCO3)[nH]c1=O,cell count,[1],447
same,inhibition,[1],1.6% (inactive)
same,inhibition of aggregation,[2],40.2% (active)
same,nuclei count,[2],74.9%
same,inhibition,[3],-155% (inactive)
same,nuclei count,[3],95.2%
same,fluorescence slope,[4],-0.614 (inactive)
same,NADPH fluorescence slope,[5],1.9e-05 (inactive)
same,slope,[6],0.00889 (inactive)
same,inhibition,[7],16.5% (inactive)
same,inhibition,[8],19.7% (inactive)
CCCCSCCCNC(=O)CS(=O)Cc1nc(-c2cccc(C)c2)oc1C (centres undefined),cell count,[1],527
same,inhibition,[1],-9.6% (inactive)
same,inhibition of aggregation,[2],-1.1% (inactive)
same,nuclei count,[2],107%
same,inhibition,[3],-27.5% (inactive)
same,nuclei count,[3],113%
same,fluorescence slope,[4],-0.308 (inactive)
same,NADPH fluorescence slope,[5],1.3e-05 (inactive)
same,slope,[6],-0.000762 (active)
same,inhibition,[7],10.8% (inactive)
same,inhibition,[8],10.7% (inactive)
CCOc1cc(C(=O)Nc2c3c(nn2C(C)(C)C)CS(=O)C3)cc(OCC)c1OCC (centres undefined),cell count,[1],525
same,inhibition,[1],-16.3% (inactive)
same,inhibition of aggregation,[2],-15.3% (inactive)
same,nuclei count,[2],109%
same,inhibition,[3],16.3% (inactive)
same,nuclei count,[3],122%
same,fluorescence slope,[4],-0.545 (inactive)
same,NADPH fluorescence slope,[5],2.6e-05 (inactive)
same,slope,[6],0.00616 (inactive)
same,inhibition,[7],6.91% (inactive)
same,inhibition,[8],3.04% (inactive)
